{"source": "PubChem BioAssay (NCI)", "note": "Several values for one entry are separate records, joined by “and”; a condition that tells them apart may be missing. Equal entries are not always repeated. Compounds without any hit were thinned out: in the full panel of roughly 83,000, 20% have a hit.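 Cell lines were cultured in 96-well plates, exposed to a single compound concentration, and assessed for percent growth 48 hours later.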 Activity calls are given as the source filed them.", "data": [{"tested_on": "SR leukemia", "assay": "NCI-60 one-dose screen, 48 h (100 = growth as untreated, 0 = no growth, -100 = all killed)", "conditions": "10 µM", "protocol": "Growth inhibition of the SR human tumor cell line is measured as a screen for anti-cancer activity. Cells are grown in 96 well plates and exposed to the test compound for 48 hours. Compounds are tested at a single concentration, which is 10^-5 M for most compounds. The reported endpoint is percent growth (GI% or GIPRCNT), where numbers from 0 - 100% represent growth inhibition, and numbers from -100% - 0 represent cell death. For example, a value of 40 represents 60% growth inhibition. A value of 0 means no net growth occurred over the course of the experiment. A value of -40 indicates 40% of cells at the beginning of the experiment died by the end of the experiment. A value of -100 means all cells are dead at the end of the experiment.\nNCI-60 Human Tumor Cell Lines Screen was performed using the standard one-dose NCI protocol, which is described in more detail at https://dtp.cancer.gov/discovery_development/nci-60/default.htm.\nCompounds with GIPRCNT values below 10 were considered active. Activity score was based on GIPRCNT using the following formula: […]\nScore is 0 for GIPRCNT values of 100 or above, 50 for GIPRCNT values of 0, and 100 for GIPRCNT values of -100.", "values": [{"molecule": "[O-][n+]1ccccc1S", "growth": "7.55% (active)"}, {"molecule": "NNc1ccccc1", "growth": "53% (inactive)"}, {"molecule": "COS(=O)(=O)c1ccccc1", "growth": "71.1% (inactive)"}, {"molecule": "C[C@@H]1C[C@@H]([C@H](O)CC2CC(=O)NC(=O)C2)C(=O)[C@@H](C)C1", "growth": "13.8% (inactive)"}, {"molecule": "COc1ccccc1[As]=[As]c1ccccc1OC", "note": "(stereo not given)", "growth": "-2.26% (active)"}, {"molecule": "Cc1cc(C(C)(C)c2ccc(O)c(C)c2)ccc1O", "growth": "92.2% (inactive)"}, {"molecule": "COc1cc(/C=C(/C)[N+](=O)[O-])ccc1O", "growth": "-14.7% (active) and -4.36% (active)"}, {"molecule": "Cc1ccc(NC(=O)CBr)cc1", "growth": "89.5% (inactive)"}, {"molecule": "CC[C@@]1(O)C[C@H](OC2CC(N(C)C)C(O)C(C)O2)c2c(cc3c(c2O)C(=O)c2c(O)ccc(O)c2C3=O)[C@H]1C(=O)OC", "note": "(stereo not given in full)", "growth": "-18.2% (active)"}, {"molecule": "COc1ccc(/C=C\\[N+](=O)[O-])cc1OC", "growth": "16.6% (inactive) and -16.1% (active)"}, {"molecule": "C#CC1(O)CCC(C(C)(C)C)CC1", "note": "(stereo not given)", "growth": "113% (inactive)"}, {"molecule": "O=[N+]([O-])c1ccc(Br)c([N+](=O)[O-])c1", "growth": "21.8% (inactive)"}, {"molecule": "O=C(CBr)Nc1ccccc1", "growth": "48.1% (inactive)"}, {"molecule": "COC1CC2C=C(C)/C=C/C=C/C(=O)NC(c3ccccc3)C/C=C/CCC(O)CC(=O)C2=C1O", "note": "(stereo not given)", "growth": "2.86% (active)"}, {"molecule": "NC(Cc1ccccc1)c1ccccc1", "note": "(stereo not given)", "growth": "99.9% (inactive) and 93.7% (inactive)"}, {"molecule": "NC(=O)c1cc([N+](=O)[O-])c(Cl)c([N+](=O)[O-])c1", "growth": "-3.5% (active)"}, {"molecule": "CC(Cc1ccc2c(c1)OCO2)NN", "note": "(stereo not given)", "growth": "91.6% (inactive)"}, {"molecule": "NC(=O)c1cc([N+](=O)[O-])c(Cl)c([N+](=O)[O-])c1Cl", "growth": "-11.2% (active)"}, {"molecule": "CC[C@@H](C)[C@@H]1NC(=O)C(NC(=O)C(CC(C)C)N(C)C(=O)C2CCCN2C(=O)C(C)O)C(C)OC(=O)C(Cc2ccc(OC)cc2)N(C)C(=O)C2CCCN2C(=O)C(CC(C)C)NC(=O)C(C)C(=O)C(C(C)C)OC(=O)C[C@H]1O", "note": "(stereo not given in full)", "growth": "1.46% (active)"}, {"molecule": "O=C(CBr)Nc1ccc(Cl)cc1", "growth": "-28.8% (active)"}, {"molecule": "COc1cc([C@@H]2c3cc4c(c(O)c3C[C@H]3COC(=O)[C@@H]32)OCO4)cc(OC)c1OC", "growth": "-3.92% (active)"}, {"molecule": "Oc1ccccc1-c1ccccc1", "growth": "92% (inactive) and 87.9% (inactive)"}, {"molecule": "COc1cc(/C=C\\[N+](=O)[O-])ccc1O", "growth": "8.06% (active) and 40% (inactive)"}, {"molecule": "CC(C)(C)OOC(=O)/C=C\\C(=O)OOC(C)(C)C", "growth": "93.5% (inactive)"}, {"molecule": "N#CCc1ccccc1", "growth": "104% (inactive)"}, {"molecule": "COc1cc2c(cc1OC)C13CCN4CC5=CCOC6CC(=O)N2C1C6C5CC43", "note": "(stereo not given)", "growth": "82% (inactive)"}, {"molecule": "COC12C(COC(N)=O)C3=C(C(=O)C(C)=C(N)C3=O)N1CC1C2N1C", "note": "(stereo not given)", "growth": "4.38% (active)"}, {"molecule": "C[CH2][Hg][S]c1ccccc1C(=O)O", "growth": "-5.7% (active)"}, {"molecule": "CC(C)C1(NC(=O)C2CC3c4cccc5[nH]cc(c45)CC3N(C)C2)OC2(O)C3CCCN3C(=O)C(Cc3ccccc3)N2C1=O", "note": "(stereo not given)", "growth": "87.8% (inactive)"}, {"molecule": "O=C1C=Cc2ccccc2C1=O", "growth": "61.8% (inactive)"}, {"molecule": "O=[N+]([O-])/C=C/c1ccc(Cl)cc1[N+](=O)[O-]", "growth": "4.94% (active)"}, {"molecule": "COc1cc(/C=C/[N+](=O)[O-])cc(OC)c1OC", "growth": "-17.7% (active)"}, {"molecule": "C/C1=C\\[C@H](C)C[C@H](C)OC(=O)C[C@H](c2ccc(O)cc2)NC(=O)[C@@H](Cc2c(Br)[nH]c3ccccc23)N(C)C(=O)[C@H](C)NC(=O)[C@@H](C)C1", "growth": "-3.88% (active)"}, {"molecule": "Oc1c(Cl)cc(Cl)c2ccccc12.[Cu+2]", "growth": "31.4% (inactive)"}, {"molecule": "CCOP(=O)(OCC)C(O)c1ccccc1Cl", "note": "(stereo not given)", "growth": "93.2% (inactive)"}, {"molecule": "CC(C)c1cc([N+](=O)[O-])cc([N+](=O)[O-])c1O", "growth": "94.3% (inactive)"}, {"molecule": "CC1CCC2(OC1)OC1C(O)C3C4CCC5CC(OC6OC(CO)C(OC7OC(CO)C(O)C(OC8OCC(O)C(O)C8O)C7OC7OC(CO)C(O)C(OC8OC(CO)C(O)C(O)C8O)C7O)C(O)C6O)C(O)CC5(C)C4CCC3(C)C1C2C", "note": "(stereo not given)", "growth": "9.36% (active)"}, {"molecule": "O=S(=O)(F)c1ccc(Cl)cc1", "growth": "107% (inactive)"}, {"molecule": "CN(CCCl)c1ccc(/C=C/C2=[N+](C)c3ccccc3C2(C)C)cc1", "growth": "12.3% (inactive)"}, {"molecule": "[Cl][Hg][c]1ccc(Cl)s1", "growth": "-17.1% (active)"}]}]}
